Data from PubChem BioAssay (NCI).
This is part of a sample that, as a whole, favours compounds with a hit. Of some 79,000 tested, about 15% had one in any assay. The source made the active and inactive calls. Cut-off read from the data, not from the text of the source: active = growth inhibition above about 70%; inactive = the rest.

Experiment: NCI Yeast Anticancer Drug Screen. Data for the mlh1 rad18 strain (AID 175)
Settings: S. cerevisiae mlh1 rad18 strain growth inhibition; at 50.0 µM (retest, dose inferred, filed as 5.0); hits give high values
In short: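 Yeast w/ defined DNA-repair lesions; compound exposure; growth vs vehicle controls → % inhibition.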

| Structure (SMILES) | growth inhibition |
| --- | --- |
| O=C1C(=O)C(CCCO)(CCCO)CCCCCCCCC1(CCCO)CCCO | 0% (inactive) |
| CC(C)(C)C(=O)CC(=O)C(F)(F)C(F)(F)C(F)(F)F.CC(C)(C)C(=O)CC(=O)C(F)(F)C(F)(F)C(F)(F)F.CC(C)(C)C(=O)CC(=O)C(F)(F)C(F)(F)C(F)(F)F.[Er] | 26% (inactive) |
| CCCCC(CC)COC(=O)c1cc2ccccc2oc1=O (stereo not given) | 19% (inactive) |
| Nc1ccc(-c2nc3ccccc3s2)cc1I | 77% (active) |
| CN1CCC(CCC(=O)OC(C)(C)C)(CN2c3ccccc3Sc3ccccc32)C1 (stereo not given) | 99% (active) |
| COc1cc(C(=O)C=[N+]=[N-])c([N+](=O)[O-])c(OC)c1OC | 89% (active) |
| COc1ccc(-n2cc(-c3ccc(Cl)cc3)c3c(N)ncnc32)cc1 | 99% (active) |
| COc1ccccc1/C=C1\SC(=S)N(/C=C2\C(=O)Oc3ccccc3C2=O)C1=O | 14% (inactive) |
| F[Si](c1ccccc1)(c1ccccc1)c1ccccc1 | 94% (active) |
| Cc1c2ccnc(-c3ccc(F)cc3)c2cc2c1[nH]c1ccccc12 | 11% (inactive) |
| CCN(CC)CCNc1c(OC)cc(C)c2sc3ccccc3c(=O)c12 | 86% (active) |
| O=c1cccc(C2CCc3cc(O)ccc3C2)[nH]1 (stereo not given) | 5% (inactive) |
| O/N=C1\c2ccccc2-c2ccc(Cl)cc21 | 36% (inactive) |
| CCCCN(CCCC)CC(O)c1cc(-c2ccc(Cl)cc2)nc2c(Cl)cccc12 (stereo not given) | -4% (inactive) |
| CN(C)c1ccc(-c2c(C#N)c(S)n(NS(=O)(=O)c3ccccc3)c(=O)c2C#N)cc1 | 94% (active) |
| Clc1ccc2ns[s+]c2c1 | 85% (active) |
| COc1ccc2c(c1)CC/C(=C\c1ccc(OCCN(C)C)cc1)C2=O | 28% (inactive) |
| CCCCOC(=O)c1cnc[nH]c1=O | 12% (inactive) |
| COC(=O)c1c(C)cccc1C1CN=NC12Cc1ccc(C)c(C)c1C2=O (stereo not given) | 57% (inactive) |
| CC1CCN(CCOC(=O)C(c2ccccc2)C2C=CCCC2)C1 (stereo not given) | 75% (active) |

| Structure (SMILES) | growth inhibition |
| --- | --- |
| CNCC(OB(c1ccccc1)c1ccccc1)c1ccccc1 (stereo not given) | 99% (active) |
| O=C1CCC(Cc2ccc(C(F)(F)F)cc2)C(=O)N1 (stereo not given) | 3% (inactive) |
| CC(C)(Br)C(Br)C(=O)C(Br)C(C)(C)Br (stereo not given) | 31% (inactive) |
| CCCCCCCCN(CCCCCCCC)CC(O)c1cc2c(c3ccccc13)CCCC2 (stereo not given) | 96% (active) |
| Brc1ccc(CCNCCN2CCCCC2)cc1 | 89% (active) |
| CC(C)=NNc1ncnc2nc[nH]c12 | 3% (inactive) |
| CC1=C/C(=C\c2ccc([N+](=O)[O-])o2)C(=O)O1 | 99% (active) |
| CCOC(=O)C(=O)Nc1nc2c(s1)C(=O)c1ccccc1C2=O | 94% (active) |
| CC1CC2(C)ON=C(c3ccccc3)N2c2ccccc2S1 (stereo not given) | 98% (active) |
| N#CC(CC(Br)CBr)(c1ccccc1)c1ccccc1 (stereo not given) | 51% (inactive) |
| Oc1ccc(-c2ccccc2)cc1Cl | 99% (active) |
| C=CCSc1nc2ccccc2c(=O)n1Cc1ccco1 | 64% (inactive) |
| CCOC(=O)c1ccc(O)c(OC)c1 | 0% (inactive) |
| O=C(COc1ccc2ccccc2c1)NC1c2ccccc2Oc2ccccc21 | 96% (active) |
| O=S(=O)(c1ccccc1)n1cc(C[P+](c2ccccc2)(c2ccccc2)c2ccccc2)c2ccccc21 | 99% (active) |
| CC/C(=N\O)c1ccc2cc(Br)c3ccccc3c2c1 | 88% (active) |
| CCOC(=O)C(C)(C)Oc1ccc2c(=O)cc(-c3ccccc3)oc2c1 | 94% (active) |
| CC(O)c1c2ccccc2cc2ccccc12 (stereo not given) | 85% (active) |
| CC(=O)OC1CCC2(C)C(CCC3C4=CCC(C5COC(=O)C5)C4(C)CCC32)C1 (stereo not given) | 90% (active) |
| NC(C(=O)O)C1=CCCCCC1 (stereo not given) | -4% (inactive) |

Same assay, conditions: S. cerevisiae mlh1 rad18 strain growth inhibition; at 50.0 µM; hits give high values

| Structure (SMILES) | growth inhibition |
| --- | --- |
| O=C1C(=O)C(CCCO)(CCCO)CCCCCCCCC1(CCCO)CCCO | -5.95% (inactive) |
| CC(C)(C)C(=O)CC(=O)C(F)(F)C(F)(F)C(F)(F)F.CC(C)(C)C(=O)CC(=O)C(F)(F)C(F)(F)C(F)(F)F.CC(C)(C)C(=O)CC(=O)C(F)(F)C(F)(F)C(F)(F)F.[Er] | 65.8% (inactive) |
| CCCCC(CC)COC(=O)c1cc2ccccc2oc1=O (stereo not given) | 67.8% (inactive) |
| Nc1ccc(-c2nc3ccccc3s2)cc1I | 84% (active) |
| CN1CCC(CCC(=O)OC(C)(C)C)(CN2c3ccccc3Sc3ccccc32)C1 (stereo not given) | 99.6% (active) |
| COc1cc(C(=O)C=[N+]=[N-])c([N+](=O)[O-])c(OC)c1OC | 94.4% (active) |
| COc1ccc(-n2cc(-c3ccc(Cl)cc3)c3c(N)ncnc32)cc1 | 88% (active) |
| COc1ccccc1/C=C1\SC(=S)N(/C=C2\C(=O)Oc3ccccc3C2=O)C1=O | 53.7% (inactive) |
| F[Si](c1ccccc1)(c1ccccc1)c1ccccc1 | 79.5% (active) |
| Cc1c2ccnc(-c3ccc(F)cc3)c2cc2c1[nH]c1ccccc12 | -5.15% (inactive) |
| CCN(CC)CCNc1c(OC)cc(C)c2sc3ccccc3c(=O)c12 | 94% (active) |
| O=c1cccc(C2CCc3cc(O)ccc3C2)[nH]1 (stereo not given) | 13.2% (inactive) |
| O/N=C1\c2ccccc2-c2ccc(Cl)cc21 | 79% (active) |
| CCCCN(CCCC)CC(O)c1cc(-c2ccc(Cl)cc2)nc2c(Cl)cccc12 (stereo not given) | 99.3% (active) |
| CN(C)c1ccc(-c2c(C#N)c(S)n(NS(=O)(=O)c3ccccc3)c(=O)c2C#N)cc1 | 60.7% (inactive) |
| Clc1ccc2ns[s+]c2c1 | -27.7% (inactive) |
| COc1ccc2c(c1)CC/C(=C\c1ccc(OCCN(C)C)cc1)C2=O | 57% (inactive) |
| CCCCOC(=O)c1cnc[nH]c1=O | 8.65% (inactive) |
| COC(=O)c1c(C)cccc1C1CN=NC12Cc1ccc(C)c(C)c1C2=O (stereo not given) | 72.8% (active) |
| CC1CCN(CCOC(=O)C(c2ccccc2)C2C=CCCC2)C1 (stereo not given) | 52.7% (inactive) |

| Structure (SMILES) | growth inhibition |
| --- | --- |
| CNCC(OB(c1ccccc1)c1ccccc1)c1ccccc1 (stereo not given) | 44.1% (inactive) |
| O=C1CCC(Cc2ccc(C(F)(F)F)cc2)C(=O)N1 (stereo not given) | 6.6% (inactive) |
| CC(C)(Br)C(Br)C(=O)C(Br)C(C)(C)Br (stereo not given) | 69% (inactive) |
| CCCCCCCCN(CCCCCCCC)CC(O)c1cc2c(c3ccccc13)CCCC2 (stereo not given) | 98.8% (active) |
| Brc1ccc(CCNCCN2CCCCC2)cc1 | 45% (inactive) |
| CC(C)=NNc1ncnc2nc[nH]c12 | -7.5% (inactive) |
| CC1=C/C(=C\c2ccc([N+](=O)[O-])o2)C(=O)O1 | 99.2% (active) |
| CCOC(=O)C(=O)Nc1nc2c(s1)C(=O)c1ccccc1C2=O | 96.3% (active) |
| CC1CC2(C)ON=C(c3ccccc3)N2c2ccccc2S1 (stereo not given) | 83.7% (active) |
| N#CC(CC(Br)CBr)(c1ccccc1)c1ccccc1 (stereo not given) | 75.5% (active) |
| Oc1ccc(-c2ccccc2)cc1Cl | 99% (active) |
| C=CCSc1nc2ccccc2c(=O)n1Cc1ccco1 | 46.5% (inactive) |
| CCOC(=O)c1ccc(O)c(OC)c1 | -7.1% (inactive) |
| O=C(COc1ccc2ccccc2c1)NC1c2ccccc2Oc2ccccc21 | 63% (inactive) |
| O=S(=O)(c1ccccc1)n1cc(C[P+](c2ccccc2)(c2ccccc2)c2ccccc2)c2ccccc21 | 99.3% (active) |
| CC/C(=N\O)c1ccc2cc(Br)c3ccccc3c2c1 | 98.6% (active) |
| CCOC(=O)C(C)(C)Oc1ccc2c(=O)cc(-c3ccccc3)oc2c1 | 89.9% (active) |
| CC(O)c1c2ccccc2cc2ccccc12 (stereo not given) | 78.8% (active) |
| CC(=O)OC1CCC2(C)C(CCC3C4=CCC(C5COC(=O)C5)C4(C)CCC32)C1 (stereo not given) | 78.1% (active) |
| NC(C(=O)O)C1=CCCCCC1 (stereo not given) | 15.4% (inactive) |
